Reference: PubChem BioAssay AID624086 (Broad Institute, 2012)
The source made the active and inactive calls.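 Rule for the calls: active = fitted half-maximal effect concentration at or below the top concentration tested; inactive = the rest.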

assay: TCF/LEF reporter activation, dose response, orthogonal assay for GSK3b inhibitor project, cell-based, HEK293T, firefly luciferase, dry powder (AID 624086); conditions: 24 h; series mostly up to 26 µM

outcome, inactive:
COc1ccccc1C1C2=C(CC(C)(C)CC2=O)Nc2ccccc21 (centres undefined), Cc1[nH]nc2c1C(c1cccs1)C1C(=O)CC(C)(C)CC1=N2 (centres undefined), Cc1[nH]nc2nc3c(cc12)C(=O)CC(C)(C)C3, COc1ccccc1C1C2=C(CC3(CCCCC3)CC2=O)Nc2n[nH]c(C)c21 (centres undefined), CC1(C)CC(=O)C2=C(C1)Nc1n[nH]c(C(F)(F)F)c1C2c1ccc(F)cc1C(F)(F)F (centres undefined), CC1(C)CC(=O)/C(=C\c2ccccc2C(F)(F)F)C(=Nc2cc(C(F)(F)F)[nH]n2)C1, CC1(C)CC(=O)C2=C(C1)Nc1n[nH]c(C(F)(F)F)c1C2c1c(F)cccc1F (centres undefined), O/N=C/c1cn(-c2ccccc2)nc1-c1ccccc1, COc1ccccc1[C@H]1C2=C(CC(C)(C)CC2=O)Nc2n[nH]c(C(F)(F)F)c21, Cc1[nH]nc2c1C(c1ccsc1)C1=C(CC(C)(C)CC1=O)N2 (centres undefined), COc1ccccc1-c1c2c(nc3n[nH]c(C)c13)CCC2=O, CN(C)Cc1cn(-c2ccccc2)nc1-c1ccccc1, Cc1[nH]nc2c1C(c1ccc(C(F)(F)F)cc1)C1=C(CC(C)(C)CC1=O)N2 (centres undefined), O/N=C/c1cn(-c2ccccc2)nc1-c1ccc(Cl)cc1
